Most compounds without a hit are left out; they make up all but 1.7% or so of the library.
TRHR enhancer-1: qHTS for Small Molecule Agonists and Allosteric Enhancers of Human TRH Receptor: Primary Screen for Enhancers; enhancement, % at 2 µM; AID 493056, 2011; 360,000 tested, 0.66% active; Thyrotropin-releasing hormone receptor (Homo sapiens), P34981; TRHR cells, fluo-8 calcium fluorescence, EC20 TRH enhancement; in the data active = enhancement above about 30%; also: 0% is about no effect
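Enhancer read-out: after compound pinning and an initial kinetic agonist-mode read, an EC20 of TRH (10 nM final) was injected and fluo-8 calcium signal (Ex 480/Em 530) followed at 1 s/cycle for 100 cycles in TRHR-expressing cells.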
KCNH2 WT inh: qHTS for Inhibitors of KCHN2 3.1: Wildtype qHTS | Voltage-gated inwardly rectifying potassium channel KCNH2 (Homo sapiens), Q12809 | 340,000 tested, 0.37% active | U2OS, BacMam KCNH2, thallium flux FluxOr; stronger effect = lower value | activity change, % at 1.84 µM;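 active = maximum activity change below -70%; inconclusive = maximum activity change between -70% and -50%; inactive = maximum activity change above -50%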; also: % is scaled to controls: 0 for no effect and ±100 for the full control effect
Target sequence (Q12809 whole entry, looked up): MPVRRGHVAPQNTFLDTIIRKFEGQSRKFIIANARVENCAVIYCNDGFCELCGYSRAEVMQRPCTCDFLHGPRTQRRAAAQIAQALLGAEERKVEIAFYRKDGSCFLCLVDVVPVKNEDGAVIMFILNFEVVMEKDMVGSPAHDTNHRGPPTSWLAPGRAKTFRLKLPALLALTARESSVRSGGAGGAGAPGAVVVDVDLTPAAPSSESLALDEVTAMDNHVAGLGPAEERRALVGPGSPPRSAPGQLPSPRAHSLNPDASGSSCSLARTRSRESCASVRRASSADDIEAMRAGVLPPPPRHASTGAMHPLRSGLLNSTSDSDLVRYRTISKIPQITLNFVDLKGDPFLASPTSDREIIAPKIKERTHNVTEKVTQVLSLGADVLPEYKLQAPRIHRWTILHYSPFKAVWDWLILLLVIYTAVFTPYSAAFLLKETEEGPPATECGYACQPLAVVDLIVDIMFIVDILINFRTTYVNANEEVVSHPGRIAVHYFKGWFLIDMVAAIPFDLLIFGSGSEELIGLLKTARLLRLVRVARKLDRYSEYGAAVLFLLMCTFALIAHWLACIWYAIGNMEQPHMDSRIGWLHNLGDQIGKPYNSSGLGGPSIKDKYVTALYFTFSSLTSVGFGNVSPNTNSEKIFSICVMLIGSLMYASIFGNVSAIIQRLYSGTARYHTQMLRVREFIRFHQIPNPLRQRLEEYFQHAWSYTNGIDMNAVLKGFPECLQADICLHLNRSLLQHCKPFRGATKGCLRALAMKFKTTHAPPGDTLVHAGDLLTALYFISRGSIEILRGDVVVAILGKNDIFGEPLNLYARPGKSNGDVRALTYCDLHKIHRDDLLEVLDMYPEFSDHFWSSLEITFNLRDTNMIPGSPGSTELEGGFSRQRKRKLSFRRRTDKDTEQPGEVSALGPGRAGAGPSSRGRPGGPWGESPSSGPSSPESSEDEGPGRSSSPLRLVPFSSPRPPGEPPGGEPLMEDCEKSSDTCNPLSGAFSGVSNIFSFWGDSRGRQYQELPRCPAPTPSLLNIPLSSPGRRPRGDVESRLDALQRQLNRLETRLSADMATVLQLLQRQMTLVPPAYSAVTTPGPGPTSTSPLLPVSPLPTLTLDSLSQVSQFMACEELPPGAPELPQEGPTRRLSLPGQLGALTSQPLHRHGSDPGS
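U2OS cells were transduced with wild-type KCNH2 virus (2.03 x 10^8 / mL) for 4 h at room temperature, then cultured overnight at 37 C. Thallium flux was read with FluxOr dye. Rate constants were normalized to DMSO controls.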
TRPML1 ag: qHTS for Agonists of the Human Mucolipin Transient Receptor Potential 1 (TRPML1) | Mucolipin-1 (Homo sapiens), Q9GZU1 | TRPML1-expressing cells, Ca2+ dye fluorescence, FDSS | activation, % (test concentration not listed) | 410,000 tested, 0.12% active | AID 624414, 2012; in the data active = activation above about 50%; inconclusive = mostly about 30% to 49%; also: 0% is about no effect
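Agonist activity was taken from a 110 s kinetic Ca2+ dye read on the FDSS after pinning compounds onto TRPML1-DL cells. The cells were seeded at 1,500/well with Tet inducer, incubated about 16 h, then dye-loaded at room temperature.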
TRHR agonist-1: qHTS for Small Molecule Agonists and Allosteric Enhancers of Human TRH Receptor: Primary Screen for Agonists | Thyrotropin-releasing hormone receptor (Homo sapiens), P34981 | TRHR cells, calcium flux fluo-8, FDSS agonist mode | activation, % at 2 µM | 360,000 tested, 0.18% active | AID 493084, 2011; in the data active = activation above about 30%; also: 0% is about no effect
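In this calcium-flux screen, cells bearing human TRHR are dye-loaded with fluo-8, baselined for 10 cycles, then exposed to library compounds; positive kinetic calcium responses during the agonist phase mark hits, with TRH as control.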
TRPML1 inh: qHTS for Inhibitors of the Human Mucolipin Transient Receptor Potential 1 (TRPML1) | Mucolipin-1 (Homo sapiens), Q9GZU1 | TRPML1-inducible cells, Ca2+ dye fluorescence, FDSS; stronger effect = lower value; inhibition of EC80 agonist-evoked calcium signal | activity change, negative = inhibition, % (concentration not given with the values) | 390,000 tested, 0.02% active | AID 624415, 2012; in the data active = activity change below about -50%; inconclusive = between about -30% and that limit;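 also: stimulus is agonist 54-4 at its EC80 concentration; % is scaled to controls: 0 for no effect and ±100 for the full control effect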
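TRPML1-DL cells, Tet-induced overnight (~16 h, 37 °C) at 1,500 cells/well, were loaded with Ca8 no-wash dye plus quencher for 45-90 min at room temperature. Compounds were pinned during FDSS kinetic reading; agonist 54-4 at EC80 (4 uM final) then added.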
KCNH2 3.1 inh: qHTS for Inhibitors of KCHN2 3.1: Mutant qHTS. Potassium voltage-gated channel subfamily H member 2, brain isoform KCNH2 3.1 (human). AID 720553, 2013. U2OS KCNH2 3.1, thallium flux FluxOr; stronger effect = lower value. activity change, % (tested at about 1.8 µM). 340,000 tested, 0.95% active;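 active = maximum activity change below -70%; inconclusive = maximum activity change from -70% to -50%; inactive = maximum activity change above -50%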;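 also: thallium influx rate constant from kinetic fluorescence after stimulation buffer; % is scaled to controls: 0 for no effect and ±100 for the full control effect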
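Thallium flux read-out: FluxOr dye with Red40 quencher in HBSS/HEPES, 45 min at RT. Rate constants from kinetic reads were normalized to positive and negative DMSO controls. Cells: U2OS virally expressing the 3.1 isoform.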
TRHR enhancer-2: qHTS for Small Molecule Agonists and Allosteric Enhancers of Human TRH Receptor: Confirmation Screen for Enhancers; shares compounds with TRHR enhancer-1; TRH receptor cell assay, enhancer confirmation qHTS; activity change, negative = inhibition, % at 46.1 µM; 970 tested, under 10 active; AID 493076, 2011;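 also: compound effect scored on response to added TRH at EC20 of 10 nM; 0% is about no effect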
TRHR agonist-2: qHTS for Small Molecule Agonists and Allosteric Enhancers of Human TRH Receptor: Confirmation Screen for Agonists; 970 tested, 8% active; shares compounds with TRHR enhancer-1; Potency, µM (top dose mostly 46.1 µM), without a hit: at the top dose activation, hits mostly activators; TRHR-expressing cells, agonist activation read-out; also: potency is read from the fitted curve at half-maximal effect; 0% is about no effect; nearly all actives have a fitted effect of over 75% in size
The depositor's hits bear a star; i = inactive; ? = inconclusive; · = no result shown. Unless noted, calls follow the shape of the dose curve; as a rule, active = well fitted curve in the direction sought with a large enough effect; inconclusive = small, poorly fitted or top-dose-only effect, or another doubt; inactive = no such curve, though single readings can be large; an effect the other way counts as inactive or inconclusive.

SMILES | TRHR enhancer-1 | KCNH2 WT inh | TRPML1 ag | TRHR agonist-1 | TRPML1 inh | KCNH2 3.1 inh | TRHR enhancer-2 | TRHR agonist-2
CC[C@]12c3[nH]c4cc(CCC(=O)N(C)C)ccc4c3CCN1C(=O)[C@@H](CC(=O)NCCCn1ccnc1)C[C@@H]2C(=O)N1CCN(C(=O)c2ccco2)CC1 | · | -7 | 0 | · | -8 | 6 | · | ·
COc1cc2nc(N(C)C)nc(NC3CCN(C)CC3)c2cc1OC | · | · | 0 | · | · | · | · | ·
COc1ccc2oc(C(=O)OCC(=O)N(C)C3CCCCC3)c(C)c2c1 | 8 | 2 | 2 | 0 | 15 | -32 | · | ·
Cc1ccc(NC(=S)NC(=O)c2ccc(-c3ccc(Cl)cc3)o2)c(O)c1 | 3 | 15 | 0 | -3 | -5 | 3 | · | ·
NS(=O)(=O)c1ccc(NC(=O)COC(=O)c2cn(-c3ccccc3)nc2-c2ccc(F)cc2)cc1 | 45* | 9 | 1 | 1 | 15 | -18 | -8 | ?
COc1ccc(CNCc2cccc3ccccc23)cc1 | 52* | 11 | 1 | 1 | 55 | -6 | ? | ?
Nc1[nH]nc2nc3ccccc3cc12 | 69* | 3 | 1 | 0 | 10 | -3 | 7 | 1%
COc1ccc(O)c(C(=O)c2coc(=N)c(C(=O)Nc3ccc(SC(F)F)cc3)c2)c1 | -5 | -5 | 7 | 29 | -16 | ? | -8 | ?
CCCCCn1c(CN2CC(C)OC(C)C2)nc2c1c(=O)n(C)c(=O)n2C (centres undefined) | 42* | 2 | 0 | 0 | -15 | 3 | 9 | 0%
O=C(Nc1cccc(Cl)c1)c1cc(S(=O)(=O)N2CCCc3ccccc32)ccc1F | 8 | · | 1 | 1 | 50 | · | · | ·
CCOc1cc(/C=C(/C#N)C(=O)Nc2ccc(O)cc2)cc(Br)c1O | -4 | 2 | 9 | 40* | 6 | -7 | 9 | 21µM*
O=C1CCCN1CCCNc1ncnc2c1cnn2-c1ccc(Cl)cc1 | 54* | 0 | -1 | 0 | -2 | 19 | -8 | 5%
O=C(C[n+]1ccnc2ccccc21)c1ccc(Br)cc1 | · | · | -1 | · | · | · | · | ·
COc1ccc(CNC(=O)CN(C(=O)CCC(=O)Nc2ccccn2)c2cccc(C)c2)cc1 | 44* | i | -1 | 0 | -6 | 12 | 7 | 6%
N#C/C(=C\c1ccc(N2CCOCC2)o1)C(=O)NCCc1ccccc1 | 7 | 3 | ? | 58* | -18 | 8 | 3 | 18µM*
CCOC1=C/C(=C/c2c(N)n3nc(CC(=O)N4CCCCC4)sc3nc2=O)C=CC1=O | 14 | -13 | 4 | 61* | 23 | 1 | 13 | 16µM*
NC(=O)[C@@H]1CCCN1C(=O)[C@@H](Cc1cnc[nH]1)NC(=O)[C@@H]1CCC(=O)N1 | -12 | -3 | 0 | 85* | 3 | 12 | -25 | 0.015µM*
CC1(C)NC(=O)N(CC(O)Cn2nnc3ccccc32)C1=O (centres undefined) | 51* | -7 | 6 | 0 | 21 | 26 | -1 | 0%
CC(C)CNc1ncnc2nc[nH]c12 | · | · | 0 | · | · | · | · | ·
O=c1oc2c(CN3CCN(CCO)CC3)c(O)ccc2cc1-c1ccccn1 | -3 | 5 | 5 | 33* | -4 | -1 | 3 | ?
CCN(CC(=O)NCc1ccc(Cl)cc1)C(=O)COc1cccc(Cl)c1 | -10 | 5 | 1 | 1 | -10 | -38 | · | ·
C=CCSc1nc2ccccc2c(=O)n1C1CCOC(C)(C)C1 (centres undefined) | -1 | 4 | 3 | -1 | -8 | 9 | · | ·
O=C(c1ccccc1F)N1CCN(c2ccc([N+](=O)[O-])c3ncccc23)CC1 | 2 | 26 | 0 | 0 | 18 | -2 | · | ·
Cc1ccc(NCc2ccc(O)c3ncccc23)cc1 | 46* | -3 | 1 | 0 | 3 | 18 | 4 | 1%
O=C(NCc1nc2ccccc2[nH]1)C1=C[C@@H](c2ccccc2)C[C@@H](OCCCCO)O1 | 6 | 36 | 0 | -1 | 0 | -17 | · | ·
SMILES | TRHR enhancer-1 | KCNH2 WT inh | TRPML1 ag | TRHR agonist-1 | TRPML1 inh | KCNH2 3.1 inh | TRHR enhancer-2 | TRHR agonist-2
COc1ccc([N+](=O)[O-])cc1NC(=O)c1cn(-c2ccc(Cl)cc2)c(=O)c2ccccc12 | 72* | 19 | 0 | 0 | 4 | -12 | ? | 1%
C=CCNC(=O)C(=O)NCC1CCCN1CC (centres undefined) | 42* | 24 | 3 | 1 | 14 | -18 | -4 | 0%
COc1ccc(C(=O)NNC(=O)c2cccc(F)c2)cc1 | 45* | 2 | 0 | 0 | 1 | 4 | -1 | 1%
N#Cc1c(N)nc(SCC(=O)OCc2ccccc2)c(C#N)c1-c1ccco1 | 65* | -4 | 3 | 0 | 24 | -23 | -8 | 4%
CCOC(=O)c1cc([N+](=O)[O-])sc1NC(=O)c1ccc(S(=O)(=O)N2CC3(C)CC2CC(C)(C)C3)cc1 (centres undefined) | -16 | -8 | 60* | 37* | ? | -6 | -2 | ?
CCOc1ccccc1N(CC(=O)N1CCOCC1)S(=O)(=O)c1ccc(SC)cc1 | -3 | -6 | 105* | 92* | -3 | -13 | -7 | 2.1µM*
CC(=O)Nc1cc(NC(C)=O)c(N=Nc2ccccc2)cc1C | 63* | 0 | 5 | 0 | -3 | 39 | -3 | 2%
CCCCN1CCC(CN2C(=S)NC[C@@H]2CC(C)C)CC1 | · | 39 | 0 | · | -9 | 4 | · | ·
O=[N+]([O-])c1ccccc1N/N=C/c1ccc2c(c1)OCO2 | 11 | 2 | 0 | 0 | 10 | 0 | · | ·
COc1cccc(CC(NC(C)=O)C(=O)NC2CCN(C(=O)c3ccncc3)CC2)c1OC (centres undefined) | 2 | 11 | 0 | 1 | -1 | -12 | · | ·
Cc1ccc(C(=O)C2CCN(C(=S)NCCCOC(C)C)CC2)cc1 | 5 | 3 | 0 | -1 | -5 | 1 | · | ·
COc1ccc(C(=O)c2sc3nc4c(c(C(F)(F)F)c3c2N)CN(C(C)=O)CC4)cc1OC | 8 | · | 10 | 9 | -15 | · | · | ·
Cn1c(O)c(N=NC(=N)N)c2ccccc21 | 66* | · | · | 1 | · | 1 | -2 | -1%
O=C(CCCc1ccccc1)c1ccccc1 | -3 | -3 | 1 | 1 | 8 | -7 | · | ·
COc1ccc(Oc2nccc(OC)c2C#N)cc1 | 43* | 1 | 2 | 0 | 17 | -9 | -4 | -1%
